An excerpt weighted towards active compounds, which were near 3.1% of everything screened.
VDR inhibitor – inhibitors of human vitamin D receptor; P11473; VDR-SRC2-3 peptide fluorescence polarization, 2 h; hit rate 0.93% among 400,000; Potency, µM, without a hit: max response, negative = inhibition, usual class: inhibitors; further: on the % scale 0 is the no-effect control and ±100 the full control effect
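VDR–SRC2-3 interaction, FP format. Cmpds 23 nl via pintool, brief spin, 2 h ambient incubation.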
Tb PFK inh – blocks T. brucei phosphofructokinase. O15648. hit rate 0.17% among 330,000. T. brucei PFK, ADP-Glo luminescence. Potency, µM (top dose mostly 57.5 µM), inactives show at the highest dose activity, negative = inhibition, hits mostly inhibitors. AID 485367;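 further: 0% = uninhibited 1x PFK enzyme wells and -100% = no-enzyme wells; nearly all actives have a fitted effect of over 60% in size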
Target sequence (O15648 whole entry, looked up): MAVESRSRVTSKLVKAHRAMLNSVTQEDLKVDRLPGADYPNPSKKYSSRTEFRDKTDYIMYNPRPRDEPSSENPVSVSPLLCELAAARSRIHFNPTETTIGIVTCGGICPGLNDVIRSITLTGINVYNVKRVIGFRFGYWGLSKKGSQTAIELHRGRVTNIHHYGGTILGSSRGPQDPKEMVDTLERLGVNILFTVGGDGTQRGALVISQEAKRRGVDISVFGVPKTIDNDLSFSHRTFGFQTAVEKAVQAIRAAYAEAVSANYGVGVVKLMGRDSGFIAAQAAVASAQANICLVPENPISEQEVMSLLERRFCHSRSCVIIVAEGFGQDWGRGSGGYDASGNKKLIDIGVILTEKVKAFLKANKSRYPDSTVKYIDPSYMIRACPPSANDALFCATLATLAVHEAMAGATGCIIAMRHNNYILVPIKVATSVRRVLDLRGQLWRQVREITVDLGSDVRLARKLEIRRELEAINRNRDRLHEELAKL
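ADP-Glo luminescence quantified ADP after 45 min at room temperature, with 1.25 nM T. brucei PFK, 0.1 mM ATP and 0.5 mM fructose-6-phosphate in pH 8.0 TEA buffer. qHTS titrations up to 57 µM; curves classified by quality.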
S-ASM inh – human S-ASM enzyme inhibition; placental ASM, HMU-PC fluorogenic substrate, 60 min; Potency, µM (highest dose often 57.5 µM), for the others: top-dose activity change, negative = inhibition, actives largely listed as inhibitors; hit rate 0.006% among 340,000; AID 504937
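Fluorescence read-out (Ex 386 nm, Em 447 nm) after stopping the reaction at pH 10. Enzyme: ASM from human placenta; substrate HMU-PC0, 9 uM final; 60 min, 37 °C. Compound preincubation 10 min, ambient temperature.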
PLK1 PBD inh – inhibitors of human PLK1 polo-box domain binding. Plk1 PBD binding of FITC phosphopeptide, fluorescence polarization. Potency, µM, without a hit: max response, negative = inhibition, actives largely listed as inhibitors. hit rate 2.8% among 360,000; further: series mostly up to about 57 µM; on the % scale 0 is the no-effect control and ±100 the full control effect; nearly all actives have a fitted effect of over 65% in size
TDP1 block – TDP1 (human) enzyme inhibition; Q9NUW8; recombinant TDP1, AlphaScreen DNA substrate cleavage; Potency, µM (titrated, usually from 130 µM), inactives show at the top dose activity change, negative = inhibition, usual class: inhibitors; hit rate 0.28% among 350,000; further: on the % scale 0 is the no-effect control and ±100 the full control effect; nearly all actives have a fitted effect of over 40% in size
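Enzyme-compound mixtures sat 15 min at room temperature, followed by a 5 min reaction with 15 nM final substrate and 10 min with AlphaScreen beads. Recombinant human Tdp1 was used at 1 nM final.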
Pin1 inh – inhibitors of human Pin1 | Q13526 | Pin1 FP peptide displacement, HiFluor488, 10 min | Potency, µM (series often up to 115 µM), for the others: at the top dose activity, negative = inhibition, hits mostly inhibitors | hit rate 0.009% among 390,000 | AID 504891; active means well fitted inhibition curve with a large enough effect in the polarisation, with a control signal flat, not every such curve was filed as active; inconclusive means small, poorly fitted or top-dose-only effect, or effect the other way, or a change in a side signal; inactive means no such curve, though single readings can be large or run the other way; the % refers to the polarisation; further: on the % scale 0 is the no-effect control and ±100 the full control effect
Target sequence (Q13526 whole entry, looked up): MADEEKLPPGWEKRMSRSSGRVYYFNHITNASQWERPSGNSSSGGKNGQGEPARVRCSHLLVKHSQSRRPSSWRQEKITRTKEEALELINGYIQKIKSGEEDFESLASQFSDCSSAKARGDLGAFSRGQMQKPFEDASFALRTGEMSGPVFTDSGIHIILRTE
* hit, by the source's call; ? = inconclusive; / = not tested or not shown; [ ] = remark or other dose. Unless noted, the call rests on the fitted dose curve; in most records, active means well fitted curve in the direction sought with a large enough effect; inconclusive means small, poorly fitted or top-dose-only effect, or another doubt; inactive means no such curve, though single readings can be large; an effect the other way counts as inactive or inconclusive. Potency means the concentration at half of the fitted maximal effect.

SMILES	VDR inhibitor	Tb PFK inh	S-ASM inh	PLK1 PBD inh	TDP1 block	Pin1 inh
Cc1c(-c2cccc(NC(=O)Nc3ccccc3)c2)nc2ncccn12	-2%	/	/	/	0%	-1%
CCOC(=O)N1CCN(C(=O)CCSc2ccc(C)cc2)CC1	-19%	15%	2%	3.4µM*	5%	-4%
S=c1[nH]nc(-c2cc(-c3ccccc3)n[nH]2)n1/N=C/c1ccc(Cl)c(Cl)c1	-8%	-17%	-14%	?	79µM*	?
CCCCn1c(NC(=O)c2ccc(Br)o2)c(S(=O)(=O)c2ccccc2)c2nc3ccccc3nc21	?	1%	301%	25µM*	5%	-7%
O=C(O)c1ccc(N2C(=O)/C(=C/C=C/c3ccccc3)SC2=S)cc1	-10%	1%	-1%	27µM*	-4%	-12%
O=C(O)c1ccc(NC(=O)c2ccccc2NC(=O)c2ccccc2Cl)cc1	15%	-5%	1%	-2%	/	2%
CCCCCCCCOc1ccccc1C(=O)Nc1ccc(C(=O)OCC[N+](C)(CC)CC)cc1	?	/	/	/	11%	/
O=C(NC1CCN(C(=S)NCc2ccco2)CC1)NC12CC3CC(CC(C3)C1)C2	10%	-2%	6%	30µM*	1%	18%
CCOc1ccc(-c2csc(NNC3=NCCCCC3)n2)cc1	?	-13%	1%	19µM*	10%	2%
Cc1sc(-n2c(C)ccc2C)c(C#N)c1C	79µM*	1%	0%	19µM*	4%	2%
CSc1ccc(C=NNc2ccc(S(=O)(=O)Nc3ccccc3C(=O)O)cc2[N+](=O)[O-])cc1	-27%	-7%	-6%	?	-18%	/
Cc1ccc(C(C)NC(=O)Cc2cccs2)cc1C (stereo not drawn)	-5%	1%	3%	-8%	5%	-1%
Cc1cccc(CC(=O)NCc2nc3cccnc3n2Cc2ccc(F)cc2)c1	6%	/	/	/	-4%	0%
CCC(c1nnnn1Cc1ccco1)N(Cc1cc2cc(C)cc(C)c2[nH]c1=O)CC1CCCO1 (stereo not drawn)	-13%	-1%	4%	3.4µM*	1%	26%
Cc1cccn2c(=O)c(C(=O)NCc3ccccc3Cl)c(O)nc12	-5%	/	/	/	4%	1%
Cc1ccc(C)c(NC(=O)CCC(=O)N/N=C/c2cc([N+](=O)[O-])ccc2O)c1	1%	0%	-1%	38µM*	8%	0%
O=C(NNC(=O)c1sccc1-n1cccc1)c1ccc(F)cc1	-14%	-1%	1%	-17%	-2%	-5%
O=S(c1ccccc1O)S(=O)c1ccccc1O (stereo not drawn)	35µM*	/	-3%	0.6µM*	/	?
CCC1(c2ccc(Cl)cc2)NC(=S)N(c2ccc(C)c(C)c2)N1 (stereo not drawn)	?	4%	-6%	-27%	11%	1%
Cc1cccc(-n2c(=S)[nH]c3c(oc4ccccc43)c2=O)c1	-17%	-1%	-1%	-15%	8%	9%
O=C(CNC(=O)C1CCCCC1)OCC(=O)c1ccccc1	-19%	/	/	/	1%	18%
Cc1ccc(/C=C2\SC(=S)N(NS(=O)(=O)c3ccc(C)cc3)C2=O)cc1	8%	0%	-18%	27µM*	/	?
COC(=O)c1sc(N2C(=O)C(O)=C(C(=O)c3ccc(C)o3)C2c2ccc(F)cc2)nc1C (stereo not drawn)	-8%	10%	4%	?	-3%	?
S=c1[nH]nc(-c2cc(-c3ccccc3)n[nH]2)n1/N=C/c1ccc(Cl)cc1	-8%	-1%	-8%	-20%	-1%	?
CN1c2ccccc2C(C)(C)C12C=Nc1c(ccc3ccccc13)O2 (stereo not drawn)	-19%	?	-3%	-5%	10%	2%
SMILES	VDR inhibitor	Tb PFK inh	S-ASM inh	PLK1 PBD inh	TDP1 block	Pin1 inh
O=C(CC(Nc1ccc(Cl)cc1Cl)C(=O)O)c1ccccc1 (stereo not drawn)	79µM*	20%	5%	-6%	/	-1%
Cc1ccc(Nc2nc(N)nc(CSc3nnnn3-c3ccccc3)n2)cc1	4%	1%	-1%	-6%	79µM*	-2%
CC[C@]1(O)C[C@H]2CN(CCc3c([nH]c4ccccc34)[C@@](C(=O)OC)(c3cc4c(cc3OC)N(C=O)[C@H]3[C@@](O)(C(=O)OC)[C@H](OC(C)=O)[C@]5(CC)C=CCN6CC[C@]43[C@@H]65)C2)C1	-19%	/	/	/	2%	/
O=C(c1ccco1)N1CCN(CCCCN2C(=O)c3ccccc3C2=O)CC1	-3%	-4%	-4%	-12%	8%	0%
Cc1[nH]c2ccccc2c1/C=C(\C#N)C(=O)NCc1ccccc1	-2%	-1%	8%	1%	11%	?
O=C1CCC2=C1C1(CCCC1)N=C(Nc1nc3ccccc3o1)N2	/	/	/	/	/	1%
O=C(CSc1n[nH]c(=O)[nH]c1=O)N/N=C/C=C\c1ccccc1	2%	1%	4%	24µM*	6%	2%
COc1ccc(C2NN=C(c3ccc(C)cc3)S2)cc1OC (stereo not drawn)	-8%	14%	69%	24µM*	2%	0%
COc1ccc2cc1Oc1ccc(cc1)CC1c3cc(c(OC)cc3CCN1C)Oc1c(OC)c(OC)c(OC)c3c1C(C2)N(C)CC3 (stereo not drawn)	45µM*	/	/	/	17%	/
COc1ccc(NC(=O)Cn2c(=O)n(-c3ccc(Cl)cc3)c(=O)c3c(C)c(C(=O)N(C)C)sc32)cc1Cl	17%	/	/	/	-3%	1%
CN(C)c1ccc(NC(=O)c2cccc(C(=O)Nc3ccc(N(C)C)cc3)n2)cc1	79µM*	?	-20%	-21%	13%	8%
Cn1c(COc2cccc3cccnc23)nnc1SCC(=O)O	-17%	-4%	-3%	27µM*	5%	-7%
CN1CCC(=O)N(C(CSc2ccc(Br)cc2)c2ccccc2)CC1 (stereo not drawn)	-9%	/	/	/	10%	3%
S=c1[nH]nc(Nc2ccccc2Cl)s1	-11%	?	-4%	19µM*	8%	-10%
COc1ccc(S(=O)(=O)c2c(O)c3ccc(C(=O)Nc4ccc(F)cc4)cc3[nH]c2=O)cc1	?	-2%	8%	30µM*	1%	-5%
C=Cc1ccc(Cn2c(C(=O)O)c(CNC3CCCCC3)c3ccc(OC)cc32)cc1	5%	/	/	/	8%	15%
c1ccc(C2NCCc3ccccc32)cc1 (stereo not drawn)	?	-1%	-4%	27µM*	6%	4%
Cc1cccc(C)c1NC(=O)CSc1nnc(-c2ccco2)c(-c2ccco2)n1	?	?	-16%	19µM*	/	?
CCc1ccc(NC(=O)CS(=O)CC(=O)Nc2ccc(N3CCOCC3)cc2)cc1 (stereo not drawn)	0%	-3%	4%	-13%	50µM*	?
COc1ccc(/C=N/NC(=O)Cn2nc(C)c([N+](=O)[O-])c2C)cc1	?	-9%	0%	30µM*	5%	-3%
C=COC(=O)/C=C/C	-2%	/	/	/	11%	/
CCOC(=O)c1sc(NC(=O)c2cc(-c3ccccc3C)nc3ccccc23)c(C#N)c1C	-10%	-2%	?	5.3µM*	6%	22%
